{"source": "paper PMC12820563", "about": "“FoxP3 forms a head-to-head dimer in vivo and stabilizes its multimerization on adjacent microsatellites”", "note": "The full ranking holds about 16,000 sequences; the median of “rpm ratio (pull-down/input)” is about 0.5, and the highest 2% start at about 5.5. The sample holds the highest values, similar sequences and a random draw of the others, so the mix is not that of the screen."}
{"target": "T1, MBP-FoxP3dN (Mus musculus, UniProt Q99JB6 188-423)", "T1 sequence": "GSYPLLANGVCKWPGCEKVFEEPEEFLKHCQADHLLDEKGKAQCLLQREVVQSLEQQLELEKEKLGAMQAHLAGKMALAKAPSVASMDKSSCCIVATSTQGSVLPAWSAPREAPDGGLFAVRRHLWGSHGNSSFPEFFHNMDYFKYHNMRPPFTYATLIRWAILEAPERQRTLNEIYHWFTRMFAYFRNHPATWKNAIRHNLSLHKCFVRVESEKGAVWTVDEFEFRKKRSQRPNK", "assay": "PD-seq (MBP pull-down with sequencing); 20 mM Tris-HCl pH 7.5, 100 mM NaCl, 1.5 mM MgCl2, 0.4 uM protein, 0.1 uM dsDNA library, 30 min, room temperature, amylose pull-down; high values mean tight binding", "settings": "protein: recombinant; tags: His6-MBP; chain copies: 2; dsDNA, one strand shown", "method_in_brief": "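A degenerate double-stranded DNA library, filled in with Klenow, was added at 0.1 µM to 0.4 µM His6-MBP-tagged mouse FoxP3 or FoxP1 fragment lacking the N-terminus, expressed in E. coli. Incubation lasted 30 min at room temperature in Tris pH 7.5 buffer with NaCl and MgCl2, after which complexes were collected on amylose resin, washed three times, digested with proteinase K to free the DNA, barcoded by PCR and sequenced by Illumina. Binding is the pooled-replicate reads-per-million enrichment of pull-down over input.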"}
{"sequence": "GATGATTGTTCTCCCAGCTGATGAATTCAAGCATTCGAGTAAACAAATTTTCCTAATCTTTCTGTTCAAGCGCCATCTAC", "binding signal": "4.27 RPM ratio (pull-down/input)"}
{"sequence": "GATGATTGTTCTCCCAGCTGATGAATTCAATAGCTCGAGTAAACAAATTTTCCTAATCTTTCTGTTCAAGCGCCATCTAC", "binding signal": "0.877 RPM ratio (pull-down/input)"}
{"sequence": "GATGATTGTTCTCCCAGCTGATGAATTTTCTGTATCGAGTAAACAAATTTTCCTAATCTTTCTGTTCAAGCGCCATCTAC", "binding signal": "0.456 RPM ratio (pull-down/input)"}
{"sequence": "GATGATTGTTCTCCCAGCTGATGAATTGTGTAAATCGAGTAAACAAATTTTCCTAATCTTTCTGTTCAAGCGCCATCTAC", "binding signal": "0.96 RPM ratio (pull-down/input)"}
{"sequence": "GATGATTGTTCTCCCAGCTGATGAATTGTAAGTGTCGAGTAAACAAATTTTCCTAATCTTTCTGTTCAAGCGCCATCTAC", "binding signal": "0.84 RPM ratio (pull-down/input)"}
{"sequence": "GATGATTGTTCTCCCAGCTGATGAATTTCTCCACTCGAGTAAACAAATTTTCCTAATCTTTCTGTTCAAGCGCCATCTAC", "binding signal": "0.272 RPM ratio (pull-down/input)"}
{"sequence": "GATGATTGTTCTCCCAGCTGATGAATTGTTTTATTCGAGTAAACAAATTTTCCTAATCTTTCTGTTCAAGCGCCATCTAC", "binding signal": "1.66 RPM ratio (pull-down/input)"}
{"sequence": "GATGATTGTTCTCCCAGCTGATGAATTATCTTGGTCGAGTAAACAAATTTTCCTAATCTTTCTGTTCAAGCGCCATCTAC", "binding signal": "0.323 RPM ratio (pull-down/input)"}
{"sequence": "GATGATTGTTCTCCCAGCTGATGAATTCAGGACCTCGAGTAAACAAATTTTCCTAATCTTTCTGTTCAAGCGCCATCTAC", "binding signal": "0.26 RPM ratio (pull-down/input)"}
{"sequence": "GATGATTGTTCTCCCAGCTGATGAATTATGTTGATCGAGTAAACAAATTTTCCTAATCTTTCTGTTCAAGCGCCATCTAC", "binding signal": "7.26 RPM ratio (pull-down/input)"}
{"sequence": "GATGATTGTTCTCCCAGCTGATGAATTAGTAAATTCGAGTAAACAAATTTTCCTAATCTTTCTGTTCAAGCGCCATCTAC", "binding signal": "0.68 RPM ratio (pull-down/input)"}
{"sequence": "GATGATTGTTCTCCCAGCTGATGAATTCTATGTGTCGAGTAAACAAATTTTCCTAATCTTTCTGTTCAAGCGCCATCTAC", "binding signal": "1.96 RPM ratio (pull-down/input)"}
{"sequence": "GATGATTGTTCTCCCAGCTGATGAATTATGTTCATCGAGTAAACAAATTTTCCTAATCTTTCTGTTCAAGCGCCATCTAC", "binding signal": "1.09 RPM ratio (pull-down/input)"}
{"sequence": "GATGATTGTTCTCCCAGCTGATGAATTATGATGATCGAGTAAACAAATTTTCCTAATCTTTCTGTTCAAGCGCCATCTAC", "binding signal": "1.63 RPM ratio (pull-down/input)"}
{"sequence": "GATGATTGTTCTCCCAGCTGATGAATTATGTTGGTCGAGTAAACAAATTTTCCTAATCTTTCTGTTCAAGCGCCATCTAC", "binding signal": "6.57 RPM ratio (pull-down/input)"}
{"sequence": "GATGATTGTTCTCCCAGCTGATGAATTCTCTGCATCGAGTAAACAAATTTTCCTAATCTTTCTGTTCAAGCGCCATCTAC", "binding signal": "0.793 RPM ratio (pull-down/input)"}
{"sequence": "GATGATTGTTCTCCCAGCTGATGAATTTGTGTATTCGAGTAAACAAATTTTCCTAATCTTTCTGTTCAAGCGCCATCTAC", "binding signal": "6.95 RPM ratio (pull-down/input)"}
{"sequence": "GATGATTGTTCTCCCAGCTGATGAATTATGTCTTTCGAGTAAACAAATTTTCCTAATCTTTCTGTTCAAGCGCCATCTAC", "binding signal": "1.78 RPM ratio (pull-down/input)"}
{"sequence": "GATGATTGTTCTCCCAGCTGATGAATTATGTGTTTCGAGTAAACAAATTTTCCTAATCTTTCTGTTCAAGCGCCATCTAC", "binding signal": "4.42 RPM ratio (pull-down/input)"}
{"sequence": "GATGATTGTTCTCCCAGCTGATGAATTATGTTGTTCGAGTAAACAAATTTTCCTAATCTTTCTGTTCAAGCGCCATCTAC", "binding signal": "7.62 RPM ratio (pull-down/input)"}
{"sequence": "GATGATTGTTCTCCCAGCTGATGAATTGGGAAGGTCGAGTAAACAAATTTTCCTAATCTTTCTGTTCAAGCGCCATCTAC", "binding signal": "0.234 RPM ratio (pull-down/input)"}
{"sequence": "GATGATTGTTCTCCCAGCTGATGAATTAACGGGTTCGAGTAAACAAATTTTCCTAATCTTTCTGTTCAAGCGCCATCTAC", "binding signal": "0.329 RPM ratio (pull-down/input)"}
{"sequence": "GATGATTGTTCTCCCAGCTGATGAATTGTCTGTGTCGAGTAAACAAATTTTCCTAATCTTTCTGTTCAAGCGCCATCTAC", "binding signal": "0.563 RPM ratio (pull-down/input)"}
{"sequence": "GATGATTGTTCTCCCAGCTGATGAATTGATTGTGTCGAGTAAACAAATTTTCCTAATCTTTCTGTTCAAGCGCCATCTAC", "binding signal": "3.72 RPM ratio (pull-down/input)"}
{"sequence": "GATGATTGTTCTCCCAGCTGATGAATTTTAGCATTCGAGTAAACAAATTTTCCTAATCTTTCTGTTCAAGCGCCATCTAC", "binding signal": "5.97 RPM ratio (pull-down/input)"}
{"sequence": "GATGATTGTTCTCCCAGCTGATGAATTCTGGCATTCGAGTAAACAAATTTTCCTAATCTTTCTGTTCAAGCGCCATCTAC", "binding signal": "4.83 RPM ratio (pull-down/input)"}
{"sequence": "GATGATTGTTCTCCCAGCTGATGAATTCCGGCATTCGAGTAAACAAATTTTCCTAATCTTTCTGTTCAAGCGCCATCTAC", "binding signal": "4.43 RPM ratio (pull-down/input)"}
{"sequence": "GATGATTGTTCTCCCAGCTGATGAATTGTATTATTCGAGTAAACAAATTTTCCTAATCTTTCTGTTCAAGCGCCATCTAC", "binding signal": "5.22 RPM ratio (pull-down/input)"}
{"sequence": "GATGATTGTTCTCCCAGCTGATGAATTAGAGAGTTCGAGTAAACAAATTTTCCTAATCTTTCTGTTCAAGCGCCATCTAC", "binding signal": "0.399 RPM ratio (pull-down/input)"}
{"sequence": "GATGATTGTTCTCCCAGCTGATGAATTGGTGCATTCGAGTAAACAAATTTTCCTAATCTTTCTGTTCAAGCGCCATCTAC", "binding signal": "6.97 RPM ratio (pull-down/input)"}
{"sequence": "GATGATTGTTCTCCCAGCTGATGAATTTTGACGTTCGAGTAAACAAATTTTCCTAATCTTTCTGTTCAAGCGCCATCTAC", "binding signal": "0.933 RPM ratio (pull-down/input)"}
{"sequence": "GATGATTGTTCTCCCAGCTGATGAATTTTTTGCATCGAGTAAACAAATTTTCCTAATCTTTCTGTTCAAGCGCCATCTAC", "binding signal": "1.37 RPM ratio (pull-down/input)"}
{"sequence": "GATGATTGTTCTCCCAGCTGATGAATTTCGAACCTCGAGTAAACAAATTTTCCTAATCTTTCTGTTCAAGCGCCATCTAC", "binding signal": "0.301 RPM ratio (pull-down/input)"}
{"sequence": "GATGATTGTTCTCCCAGCTGATGAATTTTTGCACTCGAGTAAACAAATTTTCCTAATCTTTCTGTTCAAGCGCCATCTAC", "binding signal": "0.699 RPM ratio (pull-down/input)"}
{"sequence": "GATGATTGTTCTCCCAGCTGATGAATTCAATTGGTCGAGTAAACAAATTTTCCTAATCTTTCTGTTCAAGCGCCATCTAC", "binding signal": "2.04 RPM ratio (pull-down/input)"}
{"sequence": "GATGATTGTTCTCCCAGCTGATGAATTTTTTTTCTCGAGTAAACAAATTTTCCTAATCTTTCTGTTCAAGCGCCATCTAC", "binding signal": "0.267 RPM ratio (pull-down/input)"}
{"sequence": "GATGATTGTTCTCCCAGCTGATGAATTTTGAGCATCGAGTAAACAAATTTTCCTAATCTTTCTGTTCAAGCGCCATCTAC", "binding signal": "0.906 RPM ratio (pull-down/input)"}
